This is a sample that favours compounds with a hit; in the whole collection about 2.4% have one here.
D2 ag-1: HTS Assay for Allosteric Agonists of the Human D2 Dopamine Receptor: Primary Screen for Agonists. 0.53% of 340,000 active. HEK293 T-REx D2 cells, calcium flux agonist mode. D(2) dopamine receptor (Homo sapiens), P14416. activation, % at 2 µM;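 active = activation over 3 SD above normal in the single-dose calcium agonist read, cut at about 30% in these data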
Target sequence (P14416 whole entry, looked up): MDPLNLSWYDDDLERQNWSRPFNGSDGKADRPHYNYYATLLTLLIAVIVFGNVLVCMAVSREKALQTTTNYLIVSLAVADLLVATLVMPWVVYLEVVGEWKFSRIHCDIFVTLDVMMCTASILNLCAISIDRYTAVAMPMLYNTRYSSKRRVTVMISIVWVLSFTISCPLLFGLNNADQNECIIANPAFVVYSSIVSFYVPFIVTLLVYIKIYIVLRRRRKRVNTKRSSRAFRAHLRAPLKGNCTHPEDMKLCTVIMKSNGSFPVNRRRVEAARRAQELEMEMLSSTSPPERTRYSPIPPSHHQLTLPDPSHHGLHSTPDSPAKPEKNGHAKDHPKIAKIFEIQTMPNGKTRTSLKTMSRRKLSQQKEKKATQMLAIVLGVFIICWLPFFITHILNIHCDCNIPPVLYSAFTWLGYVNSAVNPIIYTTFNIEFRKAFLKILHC
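Calcium-flux readout, 1 cycle/sec over 180 s following compound pin transfer, in inducible HEK293 Trex D2 cells (force-coupled); dopamine controls included. Positive calcium responses during this window marked compounds as potential agonists.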
D2 antagonist: HTS Assay for Allosteric Antagonists of the Human D2 Dopamine Receptor: Primary Screen for Antagonists. D(2) dopamine receptor (Homo sapiens), P14416. HEK293 TREx D2 cells, calcium flux, dopamine EC80. inhibition, % at 10 µM. 2% of 340,000 active; in the data active = inhibition above about 30%; inactive = below that, where a call was filed
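In this primary screen, negative modulation is detected by tracking calcium flux after an EC80 dopamine challenge in inducible HEK293 T-REx D2 cells preexposed to test compound for 180 s.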
D2 PAM-1: Beta-Arrestin HTS for Positive Allosteric Modulators of the Human D2 Dopamine Receptor: Potentiators; DiscoveRx D2 beta-arrestin cells, luminescence, 90 min; 100% = 57 uM dopamine signal; potentiation, % (no concentration beside the values); 0.23% of 360,000 active; in the data active = potentiation above about 50%; inconclusive = mostly about 30% to 49%
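PathHunter D2 cells, attached overnight at 37 deg C, received compound in DMSO plus dopamine at EC20 (50 nM final) for 90 min at 37 deg C. Beta-arrestin recruitment was read as luminescence after 1 h with detection reagent at ambient temperature.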
D2 PAM-2: HTS Assay for Positive Allosteric Modulators of the Human D2 Dopamine Receptor: Primary Screen for Potentiators; D(2) dopamine receptor (Homo sapiens), P14416; HEK293 T-REx D2, calcium flux, EC20 dopamine potentiation; 0.34% of 340,000 active; potentiation, % at 10 µM;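 active = potentiation over 3 SD above the plate norm, cut at about 30% in these data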
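Potentiation of an EC20 dopamine calcium response is measured in a force-coupled, tetracycline-inducible Hek293 Trex D2 line. Compound-only kinetic reads over 180 s flag agonists before dopamine addition.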
D2 ag-2: Beta-Arrestin HTS for Positive Allosteric Modulators of the Human D2 Dopamine Receptor: Agonists; D(2) dopamine receptor (Homo sapiens), P14416; DiscoveRx PathHunter D2 beta-arrestin, luminescence, 90 min; 100% = 57 uM dopamine signal; activation, % (test concentration not listed); 0.084% of 360,000 active; in the data active = activation above about 40%; inconclusive = between about 15% and that limit
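DiscoveRx PathHunter D2 beta-arrestin cells (2,100/well) attached overnight, then compound-stimulated 90 min at 37 C in HBSS/10 mM HEPES/0.1% Tween-20 buffer; beta-galactosidase complementation read by luminescence after 1 h at ambient temperature. Dopamine 57 uM final (EC100) as control.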
B2AR arrestin: qHTS assay of beta-arrestin-biased ligands of beta2-adrenergic receptor; Potency, µM (highest dose often 46.1 µM), actives largely listed as activators; beta-arrestin recruitment to beta2AR, cell-based reporter; AID 492947, 2010; 0.02% of 330,000 active; Beta-2 adrenergic receptor (Homo sapiens), P07550; active = well fitted activation curve with a large enough effect; inconclusive = small, poorly fitted or top-dose-only effect; note: nearly all actives have a fitted effect of over 65% in size
Large screens that a line does not name were inactive.

Cc1ccc(-c2nc(CS(=O)CC(=O)NCCN(CC(C)C)CC(C)C)c(C)o2)cc1 (centres undefined)	D2 PAM-2 106
COc1ccc(OC)c(NC(=O)CCN2CCN(c3ccccc3OC)CC2)c1	D2 antagonist 72
Cc1cc(C)nc(SCCC(=O)Nc2ccccc2C)n1	none
O=C(CSc1nccc(-c2ccc(Br)cc2)n1)NCCc1ccccc1	none
CC(C)(C)c1ccc(-c2cn(-c3ccc(Br)cc3)c3[n+]2CCCS3)cc1	D2 antagonist 42
CCOC(=O)c1c(CN2CCOCC2)oc2ccc(OC)cc12	D2 PAM-2 31
COc1ccc(S(=O)(=O)NCCc2sc3nc(-c4ccc(C)cc4)nn3c2C)cc1F	none (no result: D2 antagonist, D2 PAM-1, D2 ag-2, B2AR arrestin)
CC(=O)Cn1c(CN2CCCC2)nc2ccccc2c1=O	D2 antagonist 35
Cc1cc(C)c(C)c(OCc2nc(-c3cccnc3)no2)c1	D2 PAM-2 33
CCOc1ccc(NC(=O)Nc2cc(C(C)C)ccc2C)cc1	D2 antagonist 31 (no result: D2 PAM-1, D2 ag-2)
COc1ccc(Cl)cc1NC(=O)CN(C)C(=O)CCC(=O)c1cc(C)sc1C	D2 antagonist 62
CCOc1ccccc1NC(=O)NCc1cccnc1	none
COc1cc(C(=O)NCc2ccc(OCCN(C)C)cc2)cc(OC)c1OC	D2 antagonist 72
CCOCCCNC(=O)c1cc(C)nn1-c1ccccc1	D2 antagonist 36
CC1CCCCN1CCNC(=O)c1ccc2c(c1)N(Cc1ccccc1)C(=O)c1ccccc1S2(=O)=O (centres undefined)	none
O=C(c1ccc(N2CCOCC2)c([N+](=O)[O-])c1)N1CCN(c2ccccc2)CC1	none (no result: D2 ag-1, D2 antagonist, D2 PAM-2, B2AR arrestin)
O=C(O)Cc1ccc(NC(=O)CCN2C(=O)c3ccc([N+](=O)[O-])cc3C2=O)cc1	D2 ag-2 inconclusive
Cc1cc(C)cc(NC(=S)NC2CC3CCC(C2)N3Cc2ccco2)c1 (centres undefined)	D2 antagonist 46
Cc1ccc(C)c(NC(=O)CSc2nc3c(c(=O)n2C)SC(C)C3)c1 (centres undefined)	none
Cc1ccc(Nc2ncnc3nc[nH]c23)cc1Cl	none
CN1CCN(/C=N/C2=C(C#N)C(c3ccccc3)C3=C(CC(C)(C)CC3=O)O2)CC1 (centres undefined)	D2 PAM-2 36
O=C(c1ccc2c(=O)n(CCc3ccccc3)c(=O)[nH]c2c1)N1CCN(c2ccccc2)CC1	D2 PAM-2 30.0
Cc1nc2c(-c3ccc(Cl)cc3)c(C)[nH]n2c(=O)c1Cc1ccccc1	none
COc1ccc(F)cc1S(=O)(=O)NC1CC(C)(C)NC(C)(C)C1	D2 PAM-2 35
COc1cc(CNCCCN2CCOCC2)ccc1OCC(=O)NC(C)(C)C	none
Fc1ccccc1OCCCN1CCOCC1	D2 antagonist 31 (no result: B2AR arrestin)
Cc1oc(-c2ccc(C(=O)Nc3ccccc3F)cc2)nc1COc1ccccc1	none (no result: D2 antagonist, D2 PAM-1, D2 ag-2, B2AR arrestin)
Cc1ccc(C)c(NC(=O)COC(=O)CC2CC3CCC2C3)c1 (centres undefined)	none (no result: D2 ag-1, D2 antagonist, D2 PAM-2)
COc1ccc(C(CNC(=O)c2cccc(N(C)C)c2)N2CCCC2)cc1 (centres undefined)	D2 antagonist 46.6
CC(=O)Nc1ccc2[nH]c(C)cc(=O)c2c1	none
CCOC(=O)C1CCCN(C(=O)c2ccc3c(c2)NC(=O)C(N2CCOCC2)S3)C1 (centres undefined)	none
Cc1cc(OCC(=O)NCc2ccccn2)c2c(C)cc(=O)oc2c1	none
CCc1ccccc1NC(=O)NC1CC2CCC(C1)N2Cc1ccco1 (centres undefined)	D2 antagonist 32
Brc1ccccc1OCCCCCN1CCCC1	none (no result: D2 PAM-1, D2 ag-2)
COc1cc(CC2COC(c3ccc(O)c(OC)c3)C2COC(C)=O)ccc1O (centres undefined)	D2 antagonist 45
CC(=O)Nc1ccc(S(=O)(=O)N(C)CC(=O)OCC(=O)NNC(=O)c2ccccc2F)cc1	none
COc1cccc(NCc2cccn2-c2nnc(N3CCC(C)CC3)s2)c1	none (no result: D2 antagonist, D2 PAM-1, D2 ag-2, B2AR arrestin)
COc1ccccc1N1CCN(C(=O)c2cccc(C(=O)N3CCN(c4ccccc4OC)CC3)c2)CC1	none
COc1cc(O)c(C(CC(=O)N2CCCC(C)C2)c2ccc3c(c2)OCO3)c(OC)c1 (centres undefined)	none
COc1ccc(S(=O)(=O)N2Cc3ccccc3CC2C(=O)Nc2ccc(C)cc2)cc1OC (centres undefined)	none (no result: D2 ag-1, D2 antagonist, D2 PAM-1, D2 ag-2, B2AR arrestin)
Cc1ccc(NC(=O)C2CCC(N3C(=O)C4CCCCC4C3=O)CC2)cc1 (centres undefined)	D2 antagonist 43
CCCc1cc(=O)n2[nH]c(-c3ccc(OC)cc3)nc2n1	none
Cc1cc(C)nc(NNS(=O)(=O)c2ccc(Cl)cc2)n1	none (no result: D2 ag-1, D2 antagonist, D2 PAM-2)
COc1cc2ccccc2cc1C(=O)OCC(=O)c1c(N)n(C)c(=O)n(C)c1=O	D2 antagonist 52.1
COc1ccc(C)cc1NC(=O)CSc1nnc(-c2ccco2)n1N	none
COCCCNCCCOc1ccc(C)cc1Br	D2 antagonist 38
COc1ccc(NS(=O)(=O)c2cccc(C(=O)NCc3ccccc3CN3CCOCC3)c2)cc1	none (no result: D2 ag-1, D2 antagonist, D2 PAM-2, B2AR arrestin)
CCOC(=O)/C(=C/C=C1\Sc2ccccc2N1CC)C(C)=O	D2 ag-1 35
CC1CC(C)CN(CCOCCSc2ccccc2)C1 (centres undefined)	D2 antagonist 65
O=C(CCc1nc(-c2ccccc2)no1)Nc1cccnc1	D2 antagonist 58
CC1(C(=O)NC(=S)NNC(=O)c2ccncc2)CCCCC1	D2 antagonist 34
O=[N+]([O-])c1nn(-c2ccc3c(c2)OCCO3)n(O)c1=NC1CCCCCC1	D2 PAM-1 85, D2 ag-2 inconclusive
COc1ccc(C(c2nnnn2C(C)C)N2CCN(C(=O)c3ccco3)CC2)cc1 (centres undefined)	none

High-throughput results from PubChem BioAssay.
